Molecules are shown by their SMILES. Where “and” joins values, the source holds several entries; their conditions need not be identical. Identical values can stand only once. This is part of a sample that, as a whole, favours compounds with a hit. Of some 83,000 tested, about 20% had one in any assay.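 Step 1: grow cells in 96-well plates. Step 2: add test compound at a single concentration. Step 3: incubate 48 h. Step 4: record percent growth.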 Calls of active or inactive are those of the source. The calls were made as follows: active = growth percent below 10; inactive = the rest.

Test systems include SR leukemia; RPMI-8226 leukemia; OVCAR-8 ovarian; OVCAR-5 ovarian; OVCAR-4 ovarian; IGROV1 ovarian; OVCAR-3 ovarian; HS 578T breast; NCI/ADR-RES ovarian; T-47D breast; BT-549 breast; SW-620 colon; HCC-2998 colon; KM12 colon; MDA-MB-435 melanoma; MCF7 breast; HCT-116 colon; SK-OV-3 ovarian.
Experiment in all cases: NCI-60 one-dose screen, 48 h (100 = growth as untreated, 0 = no growth, -100 = all killed)
What all share (conditions): 10 µM unless noted

`Cc1cccc(/C=C\C(=O)c2ccc(Cl)cc2)c1`: the growth was 36% (inactive) and 3.37% (active) in the assay with SR leukemia; 26.1% (inactive) in the assay with RPMI-8226 leukemia; 101% (inactive) and 100% (inactive) in the assay with OVCAR-8 ovarian; 93.5% (inactive) and 98.5% (inactive) in the assay on OVCAR-5 ovarian; 89.1% (inactive) and 103% (inactive) in the assay with OVCAR-4 ovarian; 101% (inactive) and 92.7% (inactive) in the assay on IGROV1 ovarian. Also, the growth in the assay on OVCAR-3 ovarian was 96.6% (inactive) and 101% (inactive); in the assay with HS 578T breast, 112% (inactive) and 102% (inactive); in the assay on NCI/ADR-RES ovarian it was 101% (inactive) and 99.2% (inactive); with T-47D breast, 93.8% (inactive) and 91.9% (inactive); in the assay with BT-549 breast, 82.9% (inactive); in the assay with SW-620 colon, 89.3% (inactive) and 69% (inactive). For the same compound, the growth with HCC-2998 colon is 95% (inactive) and 98.2% (inactive); in the assay on KM12 colon, 96.3% (inactive) and 95.1% (inactive).
Consider `CC(CN=Cc1ccccc1O)N=Cc1ccccc1O` (stereo unspecified), for which the growth in the assay with SR leukemia was 100% (inactive); in the assay with RPMI-8226 leukemia, -6.87% (active) and 94% (inactive); in the assay on OVCAR-8 ovarian it was 106% (inactive) and 108% (inactive); with OVCAR-5 ovarian, 104% (inactive) and 95.5% (inactive); in the assay with OVCAR-4 ovarian, 109% (inactive) and 103% (inactive); in the assay with IGROV1 ovarian, -14.8% (active) and 112% (inactive). Also, the growth in the assay on OVCAR-3 ovarian is 97.4% (inactive) and 112% (inactive); in the assay with HS 578T breast it was 90.7% (inactive); with NCI/ADR-RES ovarian it was 105% (inactive) and 101% (inactive); in the assay on T-47D breast, 96.9% (inactive) and 94.2% (inactive); with BT-549 breast, 67.1% (inactive) and 118% (inactive); in the assay on MDA-MB-435 melanoma, 94% (inactive) and 122% (inactive). Also, the growth is 110% (inactive) and 96.8% (inactive) in the assay with SW-620 colon; 94.9% (inactive) and 95.8% (inactive) with MCF7 breast; 104% (inactive) and 102% (inactive) in the assay with HCT-116 colon; 102% (inactive) and 113% (inactive) in the assay with KM12 colon.
Consider `N#C/C(=C1C=C/C(=N/O)C(Br)=C/1)c1ccccc1`, for which the growth is 7.83% (active) in the assay on SR leukemia; 1.66% (active) in the assay with OVCAR-8 ovarian; 52.2% (inactive) in the assay on OVCAR-5 ovarian; 42.1% (inactive) in the assay with OVCAR-4 ovarian; 29.1% (inactive) with SK-OV-3 ovarian; 4.78% (active) in the assay on IGROV1 ovarian. Also, the growth with OVCAR-3 ovarian was -3.84% (active); in the assay on HS 578T breast, 42.6% (inactive); in the assay with NCI/ADR-RES ovarian it was 9.55% (active); in the assay on T-47D breast, 37.1% (inactive); with BT-549 breast it was 36.2% (inactive); in the assay with MDA-MB-435 melanoma it was -64.5% (active). The growth with SW-620 colon is 12.7% (inactive); with MCF7 breast, 18.2% (inactive); in the assay on HCT-116 colon it was -14.7% (active); with HCC-2998 colon, 58.3% (inactive); with KM12 colon, -32.6% (active).
`COc1cc2c(Nc3ccc(Cl)c(Cl)c3F)ncnc2cc1OCC1C[C@@H]2CN(C)C[C@@H]2C1` (stereo partly specified): the growth with SR leukemia was -23.1% (active) and -45.4% (active); in the assay with RPMI-8226 leukemia, -48.5% (active) and 6.02% (active); in the assay with OVCAR-8 ovarian, -88.4% (active) and 27.4% (inactive); in the assay on OVCAR-5 ovarian, -89.8% (active) and 37.6% (inactive); in the assay with OVCAR-4 ovarian it was -42.7% (active) and 29.5% (inactive); in the assay with IGROV1 ovarian, -70.1% (active) and -9.02% (active). Also, the growth in the assay with OVCAR-3 ovarian is -53.9% (active) and 25.6% (inactive); with HS 578T breast, -16.9% (active); in the assay on NCI/ADR-RES ovarian it was -56.5% (active) and 29.6% (inactive); with T-47D breast, -74.6% (active) and -6.7% (active); with BT-549 breast, -87.2% (active) and 36.9% (inactive); in the assay with SW-620 colon, -76.6% (active) and 6.96% (active). Further, the growth with MCF7 breast was -71.9% (active) and 13.4% (inactive); with HCT-116 colon, -85.4% (active) and 7.79% (active); with HCC-2998 colon, -87.7% (active) and 22.2% (inactive); with KM12 colon, -88.5% (active) and 39.9% (inactive).
Take `CCN(CC)CCC(CNc1ccnc2cc(Cl)ccc12)c1ccc(OC)cc1` (stereo unspecified): the growth was -26% (active) and -16.4% (active) in the assay with SR leukemia; 63.6% (inactive) and 46% (inactive) with OVCAR-8 ovarian; 76.1% (inactive) and 89.4% (inactive) with OVCAR-5 ovarian; 29.8% (inactive) and 47.4% (inactive) with OVCAR-4 ovarian; 92.7% (inactive) and 78.5% (inactive) in the assay with SK-OV-3 ovarian; 52.3% (inactive) and 38% (inactive) with IGROV1 ovarian. Further, the growth in the assay on OVCAR-3 ovarian was 84.3% (inactive) and 80.9% (inactive); with HS 578T breast, 74% (inactive); with NCI/ADR-RES ovarian it was 76.7% (inactive) and 72.8% (inactive); in the assay with T-47D breast, 57.9% (inactive) and 77.2% (inactive); with BT-549 breast, 72.2% (inactive) and 66.1% (inactive); in the assay with MDA-MB-435 melanoma it was 8.96% (active) and -30.1% (active). Also, the growth in the assay on SW-620 colon is 77.2% (inactive) and 61.2% (inactive); with MCF7 breast it was 80.6% (inactive) and 72.3% (inactive); in the assay with HCT-116 colon, 46.5% (inactive) and 39.4% (inactive); with HCC-2998 colon, 70.9% (inactive) and 52.7% (inactive); in the assay with KM12 colon it was 77.9% (inactive) and 75.8% (inactive).
On to `CC(=O)c1ccc2c(c1)N(CCCN1CCN(CCO)CC1)c1ccccc1S2`, for which the growth is -30.2% (active) in the assay with SR leukemia; 77.6% (inactive) and 10.7% (inactive) in the assay with RPMI-8226 leukemia; 82.5% (inactive) and 72.9% (inactive) with OVCAR-8 ovarian; 93% (inactive) and 51.6% (inactive) in the assay on OVCAR-5 ovarian; 101% (inactive) and 49.8% (inactive) in the assay on OVCAR-4 ovarian; 103% (inactive) and 40.7% (inactive) in the assay with OVCAR-3 ovarian. Further, the growth in the assay with HS 578T breast is 87.6% (inactive) and -20.1% (active); with NCI/ADR-RES ovarian, 95.6% (inactive) and 45.8% (inactive); in the assay on T-47D breast, 160% (inactive) and 37.8% (inactive); with BT-549 breast, 88.1% (inactive) and 44.6% (inactive); with MDA-MB-435 melanoma, 84.1% (inactive) and -67% (active); in the assay on SW-620 colon it was 95% (inactive) and -52.1% (active). In addition, the growth in the assay with MCF7 breast is 79.2% (inactive) and -31.2% (active); in the assay with HCT-116 colon it was 83.9% (inactive) and -11.8% (active); in the assay with HCC-2998 colon it was 102% (inactive) and -55.5% (active); in the assay with KM12 colon, 105% (inactive) and 2.29% (active).

The values above are taken from PubChem BioAssay (NCI).
